Measurements from article PMC9911399, “Two distinct binding modes provide the RNA-binding protein RbFox with extraordinary sequence specificity”.
Numbering of substitutions follows the chain as printed; changes in the protein carry UniProt numbers. The full ranking holds about 16,000 sequences; the median of “ka relative to ugcaugu” is about 0.096, and the highest 2% start at about 0.35. What follows is part of a selection rich in the highest values, with near analogues and random picks from the rest.

T1: RBFOX1 RRM RbFoxmut (Fox-RRM*) (Homo sapiens, UniProt Q9NWB1 109-208, R118D;E147R;N151S;E152T)
T1 sequence: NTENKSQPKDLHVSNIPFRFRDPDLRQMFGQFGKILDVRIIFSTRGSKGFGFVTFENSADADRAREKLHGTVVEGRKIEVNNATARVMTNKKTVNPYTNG

B1: UACUGGU (DNA:RNA)
RNA: GGGAGACCGGAAUUCAGAUUGUCCUACUGGUUUAAAUCCCGUCGUAGCCACCA
DNA 1: CAATCTGAATTCCGGTCTCCC
DNA 2: TGGTGGCTACGACGGGATT
B2: UGGAUGC (DNA:RNA)
RNA: B1 RNA with A26G, C27G, U28A, G29U, U31C
DNA 1: CAATCTGAATTCCGGTCTCCC
DNA 2: TGGTGGCTACGACGGGATT
B3: UGGAUGG (DNA:RNA)
RNA: B1 RNA with A26G, C27G, U28A, G29U, U31G
DNA 1: CAATCTGAATTCCGGTCTCCC
DNA 2: TGGTGGCTACGACGGGATT
B4: UGGAGAG (DNA:RNA)
RNA: B1 RNA with A26G, C27G, U28A, G30A, U31G
DNA 1: CAATCTGAATTCCGGTCTCCC
DNA 2: TGGTGGCTACGACGGGATT
B5: UGGACUG (DNA:RNA)
RNA: B1 RNA with A26G, C27G, U28A, G29C, G30U, U31G
DNA 1: CAATCTGAATTCCGGTCTCCC
DNA 2: TGGTGGCTACGACGGGATT
B6: CGGAGUG (DNA:RNA)
RNA: B1 RNA with U25C, A26G, C27G, U28A, G30U, U31G
DNA 1: CAATCTGAATTCCGGTCTCCC
DNA 2: TGGTGGCTACGACGGGATT
B7: UGGAUCC (DNA:RNA)
RNA: B1 RNA with A26G, C27G, U28A, G29U, G30C, U31C
DNA 1: CAATCTGAATTCCGGTCTCCC
DNA 2: TGGTGGCTACGACGGGATT
B8: UGGAGUG (DNA:RNA)
RNA: B1 RNA with A26G, C27G, U28A, G30U, U31G
DNA 1: CAATCTGAATTCCGGTCTCCC
DNA 2: TGGTGGCTACGACGGGATT
B9: CGGAUGC (DNA:RNA)
RNA: B1 RNA with U25C, A26G, C27G, U28A, G29U, U31C
DNA 1: CAATCTGAATTCCGGTCTCCC
DNA 2: TGGTGGCTACGACGGGATT
B10: GGAUCCG (DNA:RNA)
RNA: B1 RNA with U25G, A26G, C27A, G29C, G30C, U31G
DNA 1: CAATCTGAATTCCGGTCTCCC
DNA 2: TGGTGGCTACGACGGGATT
B11: UGGAGAC (DNA:RNA)
RNA: B1 RNA with A26G, C27G, U28A, G30A, U31C
DNA 1: CAATCTGAATTCCGGTCTCCC
DNA 2: TGGTGGCTACGACGGGATT
B12: CGGACUG (DNA:RNA)
RNA: GGGAGACCGGAAUUCAGAUUGUCCCGGACUGUUAAAUCCCGUCGUAGCCACCA
DNA 1: CAATCTGAATTCCGGTCTCCC
DNA 2: TGGTGGCTACGACGGGATT
B13: UGGAUCG (DNA:RNA)
RNA: B12 RNA with C25U, C29U, U30C
DNA 1: CAATCTGAATTCCGGTCTCCC
DNA 2: TGGTGGCTACGACGGGATT
B14: UAAGGAG (DNA:RNA)
RNA: B1 RNA with C27A, U28G, G30A, U31G
DNA 1: CAATCTGAATTCCGGTCTCCC
DNA 2: TGGTGGCTACGACGGGATT
B15: AGUAGGG (DNA:RNA)
RNA: B12 RNA with C25A, G27U, C29G, U30G
DNA 1: CAATCTGAATTCCGGTCTCCC
DNA 2: TGGTGGCTACGACGGGATT
B16: CAAGUGG (DNA:RNA)
RNA: B12 RNA with G26A, G27A, A28G, C29U, U30G
DNA 1: CAATCTGAATTCCGGTCTCCC
DNA 2: TGGTGGCTACGACGGGATT
B17: AUUCAGA (DNA:RNA)
RNA: B1 RNA with U25A, A26U, C27U, U28C, G29A, U31A
DNA 1: CAATCTGAATTCCGGTCTCCC
DNA 2: TGGTGGCTACGACGGGATT
B18: AGUCACU (DNA:RNA)
RNA: B12 RNA with C25A, G27U, A28C, C29A, U30C, G31U
DNA 1: CAATCTGAATTCCGGTCTCCC
DNA 2: TGGTGGCTACGACGGGATT
B19: UACUUUU (DNA:RNA)
RNA: B1 RNA with G29U, G30U
DNA 1: CAATCTGAATTCCGGTCTCCC
DNA 2: TGGTGGCTACGACGGGATT
B20: UCCUCCU (DNA:RNA)
RNA: B1 RNA with A26C, G29C, G30C
DNA 1: CAATCTGAATTCCGGTCTCCC
DNA 2: TGGTGGCTACGACGGGATT
B21: UCUGGCC (DNA:RNA)
RNA: B1 RNA with A26C, C27U, U28G, G30C, U31C
DNA 1: CAATCTGAATTCCGGTCTCCC
DNA 2: TGGTGGCTACGACGGGATT
B22: UGGACUC (DNA:RNA)
RNA: B12 RNA with C25U, G31C
DNA 1: CAATCTGAATTCCGGTCTCCC
DNA 2: TGGTGGCTACGACGGGATT
B23: UGGAGAA (DNA:RNA)
RNA: B12 RNA with C25U, C29G, U30A, G31A
DNA 1: CAATCTGAATTCCGGTCTCCC
DNA 2: TGGTGGCTACGACGGGATT
B24: CUGGAUC (DNA:RNA)
RNA: B12 RNA with G26U, A28G, C29A, G31C
DNA 1: CAATCTGAATTCCGGTCTCCC
DNA 2: TGGTGGCTACGACGGGATT

The binders below were run against T1, RBFOX1 RRM RbFoxmut (Fox-RRM*) (assay: EMSA; HiTS-Eq, 1 nM pool, 10 min; buffer printed only for the single-RNA assays: 10 mM Tris pH 7.5, 150 mM NaCl, 3.4 mM EDTA, 0.001% NP-40, 30 C). Details: tags: His6 N-terminal (pET28a); label: 5' 32P.
In short: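 Relative association constants, normalised to the cognate motif, were derived by comparing read counts of each RNA species with those of the control reaction. The RNA sequenced was the free fraction, separated by 8% native PAGE after a 10 min equilibration in 50 µL of 1 nM 5′-radiolabelled RNA (7 randomized nucleotides) with increasing concentrations of purified wild-type or mutant RbFox RRM.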
B1 was tested, and the binding signal was 0.103 KA relative to UGCAUGU. For B2, the binding signal was 0.438 KA relative to UGCAUGU. In the case of B3, the binding signal is reported as 0.332 KA relative to UGCAUGU. B4 was tested, and the binding signal was 0.108 KA relative to UGCAUGU. For B5, the binding signal was 0.418 KA relative to UGCAUGU. With B6 the binding signal was 0.198 KA relative to UGCAUGU. For B7, the binding signal was 0.211 KA relative to UGCAUGU. For B8, the binding signal was 0.45 KA relative to UGCAUGU. In the case of B9, the binding signal is reported as 0.189 KA relative to UGCAUGU. For B10, the binding signal was 0.153 KA relative to UGCAUGU. With B11 the binding signal was 0.0876 KA relative to UGCAUGU. B12 was tested, and the binding signal was 0.353 KA relative to UGCAUGU. In the case of B13, the binding signal is reported as 0.597 KA relative to UGCAUGU. For B14, the binding signal was 0.11 KA relative to UGCAUGU. With B15 the binding signal was 0.0759 KA relative to UGCAUGU. B16 was tested, and the binding signal was 0.0554 KA relative to UGCAUGU. For B17, the binding signal was 0.0812 KA relative to UGCAUGU. In the case of B18, the binding signal is reported as 0.0668 KA relative to UGCAUGU. With B19 the binding signal was 0.097 KA relative to UGCAUGU. In the case of B20, the binding signal is reported as 0.0641 KA relative to UGCAUGU. For B21, the binding signal was 0.161 KA relative to UGCAUGU. With B22 the binding signal was 0.0856 KA relative to UGCAUGU. B23 was tested, and the binding signal was 0.0999 KA relative to UGCAUGU. In the case of B24, the binding signal is reported as 0.274 KA relative to UGCAUGU.
